Among the test systems are T-47D breast; BT-549 breast; MDA-MB-435 melanoma; SW-620 colon; MCF7 breast; HCT-116 colon; HCC-2998 colon; KM12 colon.
Common to all, as to assay: NCI-60 one-dose screen, 48 h (100 = growth as untreated, 0 = no growth, -100 = all killed)
Conditions in all cases: 10 µM unless noted

About 83,000 compounds went through this panel and 20% of them were active in at least one assay; those are over-represented in the sample as a whole.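 Growth was measured after 48 h exposure to one concentration of compound in 96-well plates. Values under 10 count as active.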 Unmarked numbers belong to inactive results. The source made the active and inactive calls.

As to `NCC(=O)NS(=O)(=O)OC[C@H]1O[C@@H](n2cnc3c(N)ncnc32)[C@H](O)[C@@H]1O`, the growth was 7.66% (active) in the assay on T-47D breast; 21.1% in the assay with BT-549 breast; -49.8% (active) in the assay with MDA-MB-435 melanoma; 3.71% (active) in the assay on SW-620 colon; 8.27% (active) in the assay on MCF7 breast; 6.57% (active) in the assay on HCT-116 colon. The growth in the assay with HCC-2998 colon is 41.4%; in the assay on KM12 colon it was 0.735% (active).
Regarding `O=S(=O)(CCN1CCOCC1)Nc1cc(-c2ccc3ncnc(Nc4ccc(F)c(Cl)c4)c3c2)cnc1Cl`, the growth was -32.6% (active) in the assay with T-47D breast; -9.24% (active) with BT-549 breast; 6.92% (active) in the assay on MDA-MB-435 melanoma; 30.4% with SW-620 colon; 13.6% in the assay on MCF7 breast; 18.9% in the assay on HCT-116 colon. Also, the values for the growth in the assay with HCC-2998 colon and in the assay on KM12 colon were 17.4% and 20.8%, respectively.
Take `O=C(COc1ccc(Cl)cc1)N1CCN(Cc2ccc3c(c2)OCO3)CC1`: the growth is 78.2% in the assay with T-47D breast; 98.3% in the assay with BT-549 breast; 101% in the assay with MDA-MB-435 melanoma; 97% with SW-620 colon; 103% in the assay on MCF7 breast; 102% with HCT-116 colon. Further, the growth in the assay with HCC-2998 colon was 99.9%; in the assay on KM12 colon, 102%.
As for `CNCCCOc1c(Br)cc(CCNC(=O)/C(Cc2cc(Br)c(OC)c(Br)c2)=N/O)cc1Br`, the growth in the assay with T-47D breast is -27.5% (active); in the assay on BT-549 breast, 48%; in the assay with MDA-MB-435 melanoma, -59.6% (active); with SW-620 colon it was -47.1% (active); in the assay with MCF7 breast, -40.3% (active); in the assay on HCT-116 colon, -91.6% (active). Also, the growth in the assay with HCC-2998 colon is -49.5% (active); in the assay on KM12 colon it was -1.14% (active).
Turning to `C=C1C(=O)O[C@H]2[C@H]1CC/C(COC(=O)c1ccc(Br)cc1)=C\CC[C@@]1(C)O[C@@H]21`, the growth with T-47D breast was -47% (active); with BT-549 breast, -8.16% (active); with MDA-MB-435 melanoma, -35.4% (active); in the assay with SW-620 colon it was -47.5% (active); with MCF7 breast, -18.5% (active); in the assay on HCT-116 colon, -84.3% (active). Further, the growth in the assay on HCC-2998 colon is 87.3%; in the assay on KM12 colon, 56.2%.
Consider `O=C(c1ccccc1)[C@H]1[C@@H]2CCCN2[C@]2(C(=O)Nc3ccc(F)cc32)[C@]12C(=O)Nc1ccccc12`, for which the growth in the assay with T-47D breast is 65.6%; in the assay with BT-549 breast, 91.6%; in the assay on MDA-MB-435 melanoma, 92%; in the assay with SW-620 colon it was 97.8%; in the assay with MCF7 breast, 82.5%; in the assay with HCT-116 colon, 76.5%. Also, the growth was 101% with HCC-2998 colon and 94.1% in the assay with KM12 colon.
As to `COc1cc(C(=O)NNC(=O)c2ccccc2O)cc(OC)c1OC`, the growth with T-47D breast was 82.5%; in the assay with BT-549 breast it was 120%; with MDA-MB-435 melanoma, 96.9%; in the assay with SW-620 colon, 103%; in the assay with MCF7 breast, 92.2%; in the assay with HCT-116 colon it was 101%. The growth with HCC-2998 colon was 97.1%; in the assay with KM12 colon it was 103%.
For `CC(C)(C)NC(C1=CC(C)(C)c2ccccc2C1=O)c1ccccc1` (stereo not drawn), the growth in the assay with T-47D breast was -71.8% (active); in the assay with BT-549 breast it was -32.9% (active); in the assay with MDA-MB-435 melanoma, -25.4% (active); in the assay on SW-620 colon, -82.3% (active); in the assay with MCF7 breast, -63.6% (active); in the assay with HCT-116 colon it was -99.5% (active). In addition, the growth with HCC-2998 colon was -31.3% (active); in the assay with KM12 colon, -29.2% (active).
As to `O=C(NCCNc1nccc(-c2c(-c3cccc(O)c3)nc3sccn23)n1)c1ccccc1O`, the growth in the assay on T-47D breast was 61.8%; in the assay with BT-549 breast, 45.7%; in the assay on MDA-MB-435 melanoma, 14.3%; in the assay with SW-620 colon, 77.9%; with MCF7 breast it was 37%; in the assay on HCT-116 colon it was 25.9%. The figures for the growth with HCC-2998 colon and in the assay with KM12 colon were 81% and 46.7%, respectively.
As for `O=C(/C=C/c1ccccc1)Oc1ccc(/C=C/c2cc(OC(=O)/C=C/c3ccccc3)cc(OC(=O)/C=C/c3ccccc3)c2)cc1`, the growth is 81.9% in the assay on T-47D breast; 102% in the assay on BT-549 breast; 101% with MDA-MB-435 melanoma; 99.6% with SW-620 colon; 103% in the assay with MCF7 breast; 96.3% in the assay on HCT-116 colon. Besides, the values for the growth with HCC-2998 colon and with KM12 colon were 104% and 103%, respectively.
For the molecule `CC(C)Cn1cnc2c3ccccc3nc(NCn3nc(-c4cc(Cl)cc(Cl)c4Cl)oc3=S)c21`, the growth in the assay with T-47D breast was 94.4%; in the assay with BT-549 breast, 97.5%; with MDA-MB-435 melanoma it was 91.4%; in the assay with SW-620 colon, 117%; with MCF7 breast, 96.2%; in the assay with HCT-116 colon it was 79.3%. Moreover, the growth was 97.4% with HCC-2998 colon and 99.7% with KM12 colon.
Turning to `CCCCCCCCCCCCCCCCNc1ccccc1`, the growth was 88.6% with T-47D breast; 71.7% in the assay on BT-549 breast; 111% in the assay with MDA-MB-435 melanoma; 108% in the assay with SW-620 colon; 90.1% with MCF7 breast; 101% in the assay with HCT-116 colon. For the same molecule, the growth with HCC-2998 colon is 105%; in the assay with KM12 colon, 88.7%.
As for `C#CCn1c(-c2cc(OC)c(OC)cc2Br)nc(-c2ccccc2)c1-c1ccccc1`, the growth in the assay on T-47D breast is 39.3%; in the assay with BT-549 breast it was 60.7%; with MDA-MB-435 melanoma it was 6.82% (active); in the assay with SW-620 colon it was 23.9%; with MCF7 breast, 19.4%; in the assay on HCT-116 colon, 19.9%. The growth is 66.8% with HCC-2998 colon and 20% in the assay on KM12 colon.
On to `CCCCCn1ncc(-c2c(O)c(O)cc3c(O)c(-c4c(C)cc5c(-c6cnn(CCCCC)n6)c(O)c(O)cc5c4O)c(C)cc23)n1`, for which the growth in the assay on T-47D breast was -5.48% (active); in the assay on BT-549 breast, 7.18% (active); in the assay on MDA-MB-435 melanoma, 17.1%; in the assay on SW-620 colon, 18.5%; with MCF7 breast, 4.84% (active); in the assay on HCT-116 colon it was 3.24% (active). Further, the growth is 0.112% (active) in the assay on HCC-2998 colon and 4.29% (active) in the assay on KM12 colon.
Consider `C=C1C(=O)O[C@H]2[C@H]1CC/C(COC(=O)c1cc(OC)c(OC)c(OC)c1)=C\CC[C@@]1(C)O[C@@H]21`, for which the growth in the assay on T-47D breast was -38.7% (active); in the assay with BT-549 breast it was -42% (active); in the assay on MDA-MB-435 melanoma, -53% (active); in the assay with SW-620 colon, -49.5% (active); with MCF7 breast it was -16.5% (active); in the assay with HCT-116 colon, -84.8% (active). Moreover, the values for the growth in the assay on HCC-2998 colon and in the assay with KM12 colon were 41.2% and 54.5%, respectively.
In the case of `Cl[C@@H]1CCO[C@H](c2cc3ccccc3c3ccccc23)C1`, the growth in the assay with T-47D breast is 99.5%; in the assay with BT-549 breast, 87.4%; in the assay with MDA-MB-435 melanoma, 101%; in the assay on SW-620 colon it was 95.4%; with MCF7 breast, 97.5%; with HCT-116 colon it was 90.3%. Further, the values for the growth in the assay with HCC-2998 colon and with KM12 colon were 94.8% and 100%, respectively.

For the origin of these results see PubChem BioAssay (NCI).
